HEK293 tox = Cytotoxic Profiling in HEK 293 Cell Line of Diverse Libraries Using Quantitative High-Throughput Screening. HEK 293 viability, ATP luminescence (CellTiter-Glo), 48-72 h. Potency, µM (series often up to 115 µM), for the others: at the top dose activity change, negative = cytotoxicity, hits mostly inhibitors. 94,000 tested, 6.6% active. AID 1345083, 2018; further: on the % scale 0 is the no-effect control and ±100 the full control effect; nearly all actives have a fitted effect of over 60% in size
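ATP-coupled CellTiter-Glo luminescence served as viability read-out, recorded 10 min after reagent addition at room temperature. HEK 293 cells, 250 cells/well, had been incubated with pintool-transferred compound for 48 or 72 hr at 37 degree Celsius.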
3T3 cytotox = Cytotoxic Profiling in NIH 3T3 Cell Line of Diverse Libraries Using Quantitative High-Throughput Screening. NIH 3T3 viability, CellTiter-Glo ATP luminescence, 48-72 h. 94,000 tested, 4.3% active. AID 1345082, 2018. Potency, µM (titrated, usually from 96.7 µM), for the others: at the highest dose activity change, negative = cytotoxicity, hits mostly inhibitors; further: on the % scale 0 is the no-effect control and ±100 the full control effect; nearly all actives have a fitted effect of over 55% in size
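Cytotoxicity is measured as loss of cellular ATP: NIH 3T3 cells (400/well) are exposed to compound for 48 or 72 hr at 37 °C, then CellTiter-Glo luminescence is imaged after 10 min at room temperature.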
NPR1 antag = Natriuretic polypeptide receptor (hNpr1) antagonism - Primary qHTS; Atrial natriuretic peptide receptor 1 (Homo sapiens), P16066; HEK293 hNpr1 GloSensor cGMP, ANP-stimulated luminescence; Potency, µM (titrated, usually from 46.3 µM), for inactives: at the top dose activity change, negative = inhibition, hits mostly inhibitors; 76,000 tested, 1.6% active; AID 1347048, 2019; calls by dose curve; further: on the % scale 0 is the no-effect control and ±100 the full control effect; nearly all actives have a fitted effect of over 60% in size
Target sequence (P16066 whole entry, looked up): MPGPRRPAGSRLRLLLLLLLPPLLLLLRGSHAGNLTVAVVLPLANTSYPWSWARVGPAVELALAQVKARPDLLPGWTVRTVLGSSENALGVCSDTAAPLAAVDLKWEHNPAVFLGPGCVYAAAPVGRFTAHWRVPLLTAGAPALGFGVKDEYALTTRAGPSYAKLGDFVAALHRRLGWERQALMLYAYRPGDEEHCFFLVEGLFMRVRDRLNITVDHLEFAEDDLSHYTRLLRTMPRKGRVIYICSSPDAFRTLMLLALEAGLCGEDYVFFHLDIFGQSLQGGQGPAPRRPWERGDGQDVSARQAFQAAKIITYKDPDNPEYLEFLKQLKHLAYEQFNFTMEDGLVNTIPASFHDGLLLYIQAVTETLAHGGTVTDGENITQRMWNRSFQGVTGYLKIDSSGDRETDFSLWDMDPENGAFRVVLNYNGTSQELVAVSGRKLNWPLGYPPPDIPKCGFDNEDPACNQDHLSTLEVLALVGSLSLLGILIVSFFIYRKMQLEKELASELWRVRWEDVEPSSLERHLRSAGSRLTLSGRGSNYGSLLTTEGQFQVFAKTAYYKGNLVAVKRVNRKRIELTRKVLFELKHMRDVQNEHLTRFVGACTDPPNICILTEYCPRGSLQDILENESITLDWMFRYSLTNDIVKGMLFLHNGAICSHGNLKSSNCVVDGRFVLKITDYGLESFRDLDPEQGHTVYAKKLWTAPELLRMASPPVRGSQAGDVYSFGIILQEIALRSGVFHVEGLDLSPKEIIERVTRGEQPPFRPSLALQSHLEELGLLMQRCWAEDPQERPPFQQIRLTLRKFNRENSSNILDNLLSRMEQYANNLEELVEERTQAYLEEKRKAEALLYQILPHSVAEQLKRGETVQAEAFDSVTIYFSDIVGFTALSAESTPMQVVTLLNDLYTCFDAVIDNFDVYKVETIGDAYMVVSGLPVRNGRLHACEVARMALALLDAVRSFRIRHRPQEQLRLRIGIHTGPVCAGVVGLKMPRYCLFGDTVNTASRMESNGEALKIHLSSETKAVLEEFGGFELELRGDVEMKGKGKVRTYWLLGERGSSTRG
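Compound pre-incubated 30 min at room temperature on GloSensor-loaded HEK293 cells stably carrying hNpr1 and the pGS-40F cGMP biosensor. Stimulation uses hNppA at 0.1 nM final; luminescence is taken at baseline and 20 min post-agonist.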
GPT2 inh = Primary qHTS assay for inhibitors of Glutamate pyruvate transaminase 2 (GPT2); Alanine aminotransferase 2 (Homo sapiens), Q8TD30; Recombinant GPT2, coupled pyruvate oxidase/HRP Amplex Red fluorescence; Potency, µM (highest dose often 57.7 µM), inactives show at the highest dose activity change, negative = inhibition, usual class: inhibitors; 100,000 tested, 0.25% active; further: on the % scale 0 is the no-effect control and ±100 the full control effect; nearly all actives have a fitted effect of over 60% in size
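GPT2 10ng/uL, a-KG 250uM, L-Ala 2mM, HEPES pH7.5 + 0.0001% Tween; 30 min RT. Then Amplex mix (PO/HRP/ThPP), 30 min RT dark, fluorescence. AOA 50uM used as positive control.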
FLuc inh-1 = Firefly luciferase inhibition profiling of diverse chemical library using quantitative high-throughput screening; Luciferin 4-monooxygenase (Photinus pyralis), P08659; purified P. pyralis luciferase, luminescence, biochemical; Potency, µM (highest dose often 115 µM), actives largely listed as inhibitors; 76,000 tested, 2.5% active; AID 1347043, 2019; further: on the % scale 0 is the no-effect control and ±100 the full control effect; nearly all actives have a fitted effect of over 65% in size
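Biochemical qHTS: compound (6-point titration) added to 10uM D-luciferin plus 10uM ATP in Tris acetate pH 7.5 buffer with Mg, Tween-20 and BSA, then purified enzyme at 10nM; light output imaged.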
FLuc SDR no ATP = Firefly luciferase (FLuc-C-HiBiT) SDR gain of signal screen - without ATP; 1,300 tested, 7.8% active; Potency, µM (highest dose often 32.7 µM), for inactives: top-dose activation (signal gain), actives largely listed as activators; shares compounds with FLuc inh-1; AID 1963318, 2024; Purified FLuc-C-HiBiT, Nano-Glo HiBiT luminescence, no ATP; further: nearly all actives have a fitted effect of over 55% in size
FLuc SDR ATP = Firefly luciferase (FLuc-C-HiBiT) SDR gain of signal screen - plus ATP | shares compounds with FLuc inh-1 | purified FLuc-C-HiBiT + ATP, HiBiT complementation luminescence | Potency, µM (doses to about 32.7 µM), without a hit: at the highest dose activation (gain of signal), most hits filed as activators | 1,300 tested, 8.7% active;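 further: signal reports ligand binding via conformational change of the enzyme rather than luciferase catalysis; % of control where 0% means no effect; nearly all actives have a fitted effect of over 55% in size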
FLuc inh-2 = Firefly luciferase (FLuc-C-HiBiT) enzymatic inhibition screen - Functional assay. shares compounds with FLuc inh-1. purified FLuc-C-HiBiT enzyme, luciferin luminescence. Potency, µM (highest dose often 32.7 µM), for inactives: at the highest dose activity change, negative = inhibition, most hits filed as inhibitors. 1,300 tested, 42% active; further: on the % scale 0 is the no-effect control and ±100 the full control effect; nearly all actives have a fitted effect of over 70% in size
* marks the source's active call; other numbers are inactive results; i = inactive; ? = inconclusive; . = no result given; [ ] = dose if it differs, or a comment. Most compounds without a hit are left out; they make up all but 10% or so of the library. Unless noted, the call rests on the fitted dose curve; in most records, active means well fitted curve in the direction sought with a large enough effect; inconclusive means small, poorly fitted or top-dose-only effect, or another doubt; inactive means no such curve, though single readings can be large; an effect the other way counts as inactive or inconclusive. Potency means the concentration at half of the fitted maximal effect.

SMILES | HEK293 tox | 3T3 cytotox | NPR1 antag | GPT2 inh | FLuc inh-1 | FLuc SDR no ATP | FLuc SDR ATP | FLuc inh-2
CC(C)OC(=O)N1CCC(COc2cnc3c(ccn3CC(N)=O)c2)CC1 | ? | ? | 4%[70.6 µM] | 4%[88.5 µM] | ? | . | . | .
CN(Cc1nnc(C(=O)N2CCC[C@@H]2c2cccc(F)c2)n1-c1ccccc1)c1ccccc1 | ? | ? | -3% | i | i | . | . | .
COc1ccc(NC(=O)c2ccc3c(c2)N(C)C2CCCCCN2C3=O)cc1OC (stereo unspecified) | ? | ? | -23% | i | i | . | . | .
CCOc1ccccc1C1NC(=O)N(CC(=O)Nc2cccc(C)c2C)C2=C1C(=O)OC2 (stereo unspecified) | 3% | -4% | -3% | -16% | i | . | . | .
CCOc1ccccc1NC(=O)N1CCC(N2C(=O)C(OC)C23CCOCC3)CC1 (stereo unspecified) | -1% | 5% | -1% | i | i | . | . | .
CC(C)(Oc1nn(Cc2cccc(Cl)c2)c2ccccc12)C(=O)NCC[S+](C)(=O)[O-] | ? | ? | ? | i | i | . | . | .
Cc1noc(-c2cccc(OC3CN(C(=O)NCc4ccccc4)C3)c2)n1 | ? | ? | -13% | -1% | i | . | . | .
Cc1cc(C)cc(C(=O)NCCn2ccn3nc(-c4ccc(C)cc4C)cc3c2=O)c1 | ? | ? | -22% | i | 2.8µM* | 22% | 14% | 7µM*
CC(C)Cc1nnc(NC(=O)C2CC(=O)N(c3n[nH]c4ccccc34)C2)s1 (stereo unspecified) | -6% | -8% | 0% | -11% | i | . | . | .
CNC(=O)c1cc(C)nc2onc(C3CCCN(C(=O)c4ccc(C(F)(F)F)cc4)C3)c12 (stereo unspecified) | ? | -39% | . | . | . | . | . | .
COc1ccc(C(=O)N2CCC(Oc3ncccc3C(=O)N3CCCCC3)C2)c(OC)c1 (stereo unspecified) | 1% | -13% | -3% | i | i | . | . | .
O=C1N(Cc2ccccn2)C[C@H]2CN(Cc3ccc(C(F)(F)F)cc3)CCN12 | ? | ? | ? | 1%[88.5 µM] | i | . | . | .
CC(C)NC(=O)c1ccnc(-c2nnc3ccc(Nc4ccccc4)nn23)c1 | ? | ? | 2%[70.6 µM] | 4%[88.5 µM] | i | . | . | .
O=C(Nc1ccc([C@H]2OCC(=O)N(Cc3ccncc3)[C@@H]2CO)cc1)c1ccc(C(F)(F)F)cc1 | 20µM* | ? | ? | -42% | 13µM* | 19% | 14% | ?
Cc1ccc(-c2cc(N)n(-c3ccc(C)cc3)n2)cc1 | . | . | . | . | . | 23% | 14% | ?
COC(=O)c1ccccc1NC(=O)CCc1c(C)nc2cc(-c3ccc(Cl)cc3)nn2c1C | . | . | . | . | . | 9% | ? | ?
Cc1ccc(NC(=O)c2ccc3c(c2)N(C)C2CCCCN2C3=O)cc1Cl (stereo unspecified) | ? | -18% | -8% | -2% | ? | . | . | .
Cc1ccc(C(=O)Nc2cccc(C(=O)O)c2)cc1 | . | . | . | . | . | 12µM* | 0.05µM* | 0.056µM*
Cc1ccoc1C(=O)N1C[C@@H](CO)[C@H](c2ccccn2)C1 | i | -2% | 0% | -13% | i | . | . | .
O=C(c1ccc(F)cc1)N1CCCC(C(=O)N2CCCC(c3nc4ncccc4[nH]3)C2)C1 (stereo unspecified) | -21% | -30% | . | ? | . | . | . | .
O=C(Cc1ccc(F)cc1)NC1CCN(c2cc(C(F)(F)F)ncn2)CC1 | ? | ? | -3% | -10% | i | . | . | .
Clc1ccc(-c2cn3cc(Cc4ccccc4)sc3n2)cc1 | . | . | . | . | . | 30% | ? | 0.79µM*
O=C(c1ccc(-c2ncc3cnc(C4=CCOCC4)cn23)cc1)N1CC[S+](=O)([O-])CC1 | 1%[172 µM] | ? | 5%[70.6 µM] | 2%[88.5 µM] | i | . | . | .
O=C(NCc1ccco1)Nc1cccc(-c2ccc(N3CCCC3)nn2)c1 | ? | ? | -22% | ? | 7.1µM* | ? | ? | ?
COc1ccc(CN2CCOc3nc(-c4cc5ccccc5o4)ncc3C2=O)cc1 | ? | -14%[138 µM] | ? | -1%[88.5 µM] | 3.5µM* | 16%[49.3 µM] | 16%[49.3 µM] | 8.1µM*
SMILES | HEK293 tox | 3T3 cytotox | NPR1 antag | GPT2 inh | FLuc inh-1 | FLuc SDR no ATP | FLuc SDR ATP | FLuc inh-2
CC1CCC(NC(=O)C2CCN(C(=O)c3ncn4c3COC(c3ccccc3)C4)CC2)CC1 (stereo unspecified) | 4% | i | 0% | i | 2.8µM* | 12% | 3.1µM* | 2.5µM*
N#Cc1ccc(C(=O)Nc2ccccc2-c2nc3ccccc3s2)c(F)c1 | . | . | . | . | . | 14% | 9% | 2%
CC1Oc2ccc(NC(=O)c3ccccc3Cl)cc2CN(Cc2ccc3c(c2)OCO3)C1=O (stereo unspecified) | ? | ? | -24% | i | i | . | . | .
Cc1ccc(-c2cc(C(=O)NCc3ccc(F)cc3)c3cnn(C)c3n2)cc1 | ? | ? | . | i | . | . | . | .
CN1CCN(c2ccc(-c3cc4c(ccn4C)c(C(=O)NCC4CCC(=O)N4)n3)cc2)CC1 (stereo unspecified) | 40µM* | 28µM* | 1% | i | 10µM* | 18% | 12% | ?
COc1ccc(-c2cc(C(=O)N3CCOC(c4ccc(F)cc4)C3)[nH]n2)cc1 (stereo unspecified) | ? | ? | -27% | -8% | i | . | . | .
CC(C)c1ccc(NC(=O)O[C@@H]2CO[C@H]3[C@@H]2OC[C@@H]3NS(=O)(=O)c2cccs2)cc1 | ? | ? | 0% | 2% | 11µM* | 16% | 10% | ?
CC(C)n1cc2cc(C(=O)Nc3ccc4c(c3)OCCO4)sc2c1 | 35µM* | -15% | ? | i | 14µM* | 23% | 17% | 9.9µM*
COc1cccc(-c2nc(-c3ccc(C(=O)O)cc3)no2)c1 | . | . | . | . | . | ? | 0.88µM* | 0.79µM*
Cc1ccc(-c2ncc3c(n2)OCCN(Cc2ccc(F)cc2F)C3=O)cc1 | -22%[172 µM] | ? | ? | 0%[88.5 µM] | 3.2µM* | 12%[49.3 µM] | 11%[49.3 µM] | -4%[49.3 µM]
c1ccc(-c2cn3c(n2)CO[C@@H](CNCc2cccs2)C3)cc1 | ? | -25%[138 µM] | -20%[70.6 µM] | i | 5.6µM* | 13%[49.3 µM] | 8%[49.3 µM] | ?
O=C(Nc1cccc(F)c1)C1CCN(C(=O)c2ncn3c2COC(c2ccccc2)C3)CC1 (stereo unspecified) | 6% | -1% | ? | i | 1µM* | 10% | 0.99µM* | 0.88µM*
CCc1ccc(CNC(=O)C2CCCN(c3nn4cc(-c5ccc(F)cc5)nc4s3)C2)cc1 (stereo unspecified) | . | . | . | . | . | 12% | 15% | -20%
